High-throughput results (PubChem)
Compounds with a hit are over-represented: about 1.2% of the library has one in this group of screens.
HTT aggregate: reduces HttQ103-GFP aggregates in PC12 cells. actives 1.1% (n = 220,000). Potency, µM (titrated, usually from 46.1 µM), for inactives: at the highest dose activity change, negative = inhibition, hits mostly inhibitors. AID 1688. PC12 HttQ103-GFP aggregates, Acumen cytometry, 40 h; further: potency means the concentration at half of the fitted maximal effect; on the % scale 0 is the no-effect control and ±100 the full control effect; nearly all actives have a fitted effect of over 60% in size
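Ecdysone-promoter PC12 model expressing HTT exon 1 Q103 fused to GFP, induced by tebufenozide at 100 nM final. Compounds titrated; aggregates sized 1–25 µm scored on a 488 nm laser cytometer.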
GLA inh pH 4.5: blocks human alpha-galactosidase A at pH 4.5 | P06280 | purified enzyme, 4-MU-alpha-Gal fluorescence, pH 4.5 | activity change, negative = inhibition, % at 105 µM | 230,000 tested, under 10 active | AID 1467;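 further: 0% = full activity with enzyme and -100% = basal without enzyme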
Target sequence (P06280 whole entry, looked up): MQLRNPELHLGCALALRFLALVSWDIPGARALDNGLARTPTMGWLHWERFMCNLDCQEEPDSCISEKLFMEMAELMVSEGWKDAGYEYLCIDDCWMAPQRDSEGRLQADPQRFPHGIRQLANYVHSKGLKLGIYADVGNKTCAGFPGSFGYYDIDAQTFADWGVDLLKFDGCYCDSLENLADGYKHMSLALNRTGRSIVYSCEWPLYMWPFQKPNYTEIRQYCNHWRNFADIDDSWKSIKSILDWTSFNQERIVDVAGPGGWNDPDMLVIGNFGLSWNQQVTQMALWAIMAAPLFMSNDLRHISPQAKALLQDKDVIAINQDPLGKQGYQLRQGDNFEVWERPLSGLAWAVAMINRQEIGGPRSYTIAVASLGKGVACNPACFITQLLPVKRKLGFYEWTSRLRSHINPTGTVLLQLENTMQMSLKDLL
HTT ATP protect: protects HTT-Q103 PC12 cells, measured by ATP. PC12 HTT-Q103 induced, cytoprotection, ATP luminescence, 40 h. Potency, µM (doses to about 56.4 µM), for inactives: cytoprotection (ATP increase), usual class: activators. AID 1471. actives 0.14% (n = 230,000); further: potency means the concentration at half of the fitted maximal effect; % of control where 0% means no effect; nearly all actives have a fitted effect of over 45% in size
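Compounds added alongside 100 nM tebufenozide, which induces toxic Q103 huntingtin exon 1-GFP in stable PC12 cells; surviving cells quantified by luminescent ATP measurement. Medium: phenol red-free DMEM, 5% equine and 5% calf serum.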
PKM2 activator: PKM2 (human) enzyme activation; P14618; purified PKM2, Kinase-Glo ATP luminescence, activation; response scale: 0% is enzyme alone, no compound; Potency, µM (highest dose often 57.5 µM), without a hit: top-dose activation, usual class: activators; actives 0.34% (n = 260,000); further: potency means the concentration at half of the fitted maximal effect; on the % scale 0 is the no-effect control and ±100 the full control effect; nearly all actives have a fitted effect of over 55% in size
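hPK-M2, >95% pure; 0.1 mM ADP / 0.5 mM PEP final; imidazole pH7.2 buffer w/ 7 mM MgCl2, 50 mM KCl; 1 h RT; Kinase-Glo lum. Intermediate enzyme activity for dual inhibitor/activator qHTS.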
aGal spleen mod: inhibits or activates alpha-galactosidase in human spleen homogenate; human spleen homogenate, 4MU-alpha-Gal fluorescence, 40 min; Potency, µM (series often up to 80 µM), inactives show at the highest dose activity change, negative = inhibition, actives largely listed as inhibitors; actives 0.008% (n = 240,000);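 further: potency means the concentration at half of the fitted maximal effect; 0% = enzyme with vehicle and -100% = no enzyme basal signal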
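Human spleen homogenate (1 ug) was the enzyme source, with 4-methylumbelliferyl-alpha-D-galactopyranoside (1 mM final) in pH 5.0 citrate buffer with 0.01% Tween-20. Compounds were titrated; after 40 min at 37C, NaOH/glycine stop, 4-MU fluorescence read; AC50 from Hill fits.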
Numbers without * were called inactive; ? = inconclusive; · = not tested or not shown; ! = not confirmed by another sample; [ ] = dose if it differs, or a comment. The call rests on the fitted dose curve; in most records, active means well fitted curve in the direction sought with a large enough effect; inconclusive means small, poorly fitted or top-dose-only effect, or another doubt; inactive means no such curve, though single readings can be large; an effect the other way counts as inactive or inconclusive.

SMILES	HTT aggregate	GLA inh pH 4.5	HTT ATP protect	PKM2 activator	aGal spleen mod
CCOc1ccccc1-c1noc(CCC(=O)Nc2cccnc2)n1	·	·	·	0%	·
CCCCCCCCCCOCCC(=O)O	·	-7	-23%	·	9%
COc1cc2c(cc1OC)CN(S(=O)(=O)c1ccc3c(c1)OCCO3)CC2	-21%	-5	8%[0.074 µM]	8.9µM*	-8%
COc1ccccc1S(=O)(=O)Nc1ccc(-c2nnc3n2CCCCC3)cc1	-8%	2	4%	20µM*	7%
COc1ccc(C(=O)C(CCC(CNC(C)(C)C)C(=O)c2ccc(OC)cc2)CNC(C)(C)C)cc1 (configuration not stated)	18µM*	0	·	4%	0%
CN(C)CCCn1c(-c2ccccc2)nc(=S)c2c1CCCC2	2%	-9	-29%	1%	4%
COc1ccccc1-c1cc(C(=O)N2CCc3ccccc3C2)no1	·	·	-2%	·	·
CCCN1C(=O)/C(=C/c2ccc(C)o2)NC1=S	-13%	-15	-2%	25µM*	1%
C#C[C@]1(OC(C)=O)CC[C@H]2[C@@H]3CCC4=CC(=O)CC[C@@H]4[C@H]3CC[C@@]21C	·	-4	-116%	·	1%
C1CSC2(N1)C1CC3CC(C1)CC2C3 (configuration not stated)	·	1	1.6µM*	-9%	9%
N#CC(=C1CCCC1)c1nc(-c2ccccc2)cs1	-3%	9	-53%	1%	-4%
O=P(CCCCCCCCCP(=O)(c1ccccc1)c1ccccc1)(c1ccccc1)c1ccccc1	11µM*	-16	-124%	-16%	5%
COc1ccc(C(=O)/C(C#N)=N/Nc2ccc([N+](=O)[O-])cc2)cc1	1.3µM*	-11	-162%	-5%	8%
S=C(c1ccc(-c2ccc(Cl)cc2Cl)o1)N1CCCCC1	-28%	-5	10%[10 µM]	6%	7%
N/C(=N\NC(=O)c1sccc1OCc1ccc(Cl)cc1Cl)c1ccccn1	1.8µM*	0	-11%	-6%	2%
Cn1c(=O)c2c(nc(NCc3ccco3)n2CCc2ccccc2)n(C)c1=O	13µM*	-8	-21%	7%	-6%
CC(=O)c1c(O)cc(C)n(-c2ccc(F)cc2)c1=O	0%[9.22 µM]	2	-20%	0%	7%
Cc1ccc2cc(CN(Cc3ccco3)C(=O)NCc3ccccc3)c(=O)[nH]c2c1C	10%	-12	2%[10 µM]	-3%	4%
CC1(C)OC2CC3C4CCC5=CC(=O)C=C[C@@]5(C)[C@]4(F)C(O)C[C@@]3(C)[C@]2(C(=O)CO)O1 (some centres not stated)	·	0	-55%	·	-15%
COc1ccc(C2C=C(c3ccc(Br)s3)Nc3ncnn32)cc1OC (configuration not stated)	11µM*	-4	-49%[10 µM]	6%	1%
COc1ccccc1-c1cc(-c2ccccc2)nc(SC(C(N)=O)c2ccccc2)c1C#N (configuration not stated)	11µM*	3	-6%	7%	-18%
O=C(/C=C/c1ccc(N2CCCCC2)c([N+](=O)[O-])c1)c1ccc(O)cc1	18µM*	0	-5%[10 µM]	4%	2%
CCN1CCN(Cc2ccc(NC(=O)c3ccc(C)c(NC(=O)c4nccnc4N)c3)cc2C(F)(F)F)CC1	2.8µM*	-21	4%[10 µM]	-16%	11%
CC(=O)N(C)C1=C(N2CCOCC2)C(=O)c2ccccc2C1=O	25µM*	2	-122%	-10%	25%
C=C1CCO[C@@]2([C@H](O)[C@@](C)(O)CO)NC(=O)[C@]1(O)NC2=O	·	·	9%[10 µM]	·	·
SMILES	HTT aggregate	GLA inh pH 4.5	HTT ATP protect	PKM2 activator	aGal spleen mod
COc1ccc(C2C(C(=O)c3ccccc3)N3c4ccccc4C=CC3C2[N+](=O)[O-])cc1 (configuration not stated)	18µM*	0	-70%	-1%	2%
Cc1ccc(NC2=C(Cl)C(=O)c3ccccc3C2=O)cc1	10µM*	4	-29%[10 µM]	-6%	-1%
CCCc1cc(-c2[nH]ncc2-c2ccc3c(c2)OCCCO3)c(O)cc1OC	?	-16	-16%	-3%	13%
O=C(Nc1cccc(F)c1)N1CC2(CCN(C(=O)c3cccc(F)c3)CC2)C1	·	·	-45%	·	-8%
COc1ccc(NC(=S)NC(NC(=O)c2cccc(Cl)c2)C(Cl)(Cl)Cl)c([N+](=O)[O-])c1 (configuration not stated)	28µM*	-5	18%[10 µM]	-3%	-1%
CCCc1ccc(-c2cc(C(=O)NC3=NCCS3)c3ccccc3n2)cc1	4µM*	-17	-28%[10 µM]	1%	2%
CCCC1(C(=O)OC)C=C2C(=C(c3ccccc3)C(=O)C2C)CN1 (configuration not stated)	·	3	-48%	1%	0%
C[C@@]1(C(=O)O)CCC[C@@H]1C(=O)O	·	·	-6%[10 µM]	·	·
COc1ccc(NS(=O)(=O)c2cccs2)cn1	2%	0	·	-25%	4%
O=C(COc1ccc(-c2nnco2)cc1)N1CCN(S(=O)(=O)c2ccc3ccccc3c2)CC1	?	6	-3%	7.1µM*	5%
O=S(=O)(Nc1nc2ccccc2nc1N1CCc2ccccc2C1)c1ccc(Cl)cc1	?	-4	9%[10 µM]	2%	-5%
N#C/C(=C/c1ccc(N2CCCCC2)o1)C(=O)Nc1ccc(Cl)cc1	?	5	13%[10 µM]	-2%	-1%
CCCCCCCCNc1nc(Cl)nc(NCc2ccco2)n1	-22%	0	0%[10 µM]	-1%	6%
COC(=O)C1=C(C(=O)OC)[C@@H]2N(C)c3ccc(OC)cc3[C@@]23C[C@@H](C(=O)OC)N(S(=O)(=O)c2ccc(C(F)(F)F)cc2)C3=N1	·	-3	13%[10 µM]	-1%[11.5 µM]	4%[17.5 µM]
COc1ccc2[nH]cc(CCNc3ncncc3-c3ccc4c(c3)OCO4)c2c1	·	·	?	·	-3%
COc1ccccc1N1CCN(S(=O)(=O)c2cc3c(cc2C)NC(=O)CO3)CC1	·	·	·	-4%	·
CC(=O)Nc1cccc(NC(=O)CSc2ccc(-c3cccnc3)nn2)c1	18%	5	-33%	32µM*	5%
Nc1nc(N)nc(-c2cc(Cl)ccc2Cl)n1	1%	·	7.9µM*	·	4%
NC(=O)COc1ccccc1/C=C1/SC(=O)N(CC(=O)N2CCc3ccccc3C2)C1=O	-2%	-22	-10%	20µM*	4%
COc1cccc(-c2nc(NC(C)(C)C)c3ccccc3n2)c1O	35µM*	-25	-31%	-2%	3%
COc1ccc(C(C#N)C2(C)OCCO2)cc1OC (configuration not stated)	2.5µM*	1	1%	-4%	2%
N#C/C(=C/c1ccc([N+](=O)[O-])cc1)C(N)=O	19%	11	-7%	3%	-5%
COc1ccc(C(=O)n2cc(C(=O)c3cc(C)ccc3O)cn2)cc1OC	18%	-4	-15%[0.074 µM]	-16%	-3%
CC1=C(C(=O)OCc2ccccc2)C(c2ccc(C3CCCCC3)cc2)NC(=O)N1CCCCCC(=O)O (configuration not stated)	·	?	-3%	6%	1%
